According to PubChem BioAssay AID588850 (Sanford-Burnham Center for Chemical Genomics, 2011):
The whole screen tested about 360,000 compounds, of which about 3,100 (0.86%) were called active. What follows is part of a selection rich in actives, with near analogues and random picks from the rest. A number with no mark means an inactive call.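 How the source made its calls: active means at least 50% inhibition at 5 µM, scaled per plate between neutral and stimulator controls; inactive means the rest.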

Test: inhibitors of PAF-induced NF-kB signaling, primary screen, cell-based, GFP fluorescence, uHTS (AID 588850);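 further: PAF is a Pseudomonas aeruginosa culture filtrate used as stimulus; plate controls were PAF-stimulated DMSO wells for no effect and unstimulated DMSO wells for full effect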
Conditions: KKLEB NF-kB-GFP reporter, GFP fluorescence overnight, at 5 µM, active compounds read high

Compound | inhibition
C=CCOc1ccccc1CNn1c(C)n[nH]c1=S | 5.7%
CC1CCN(C(=O)c2ccccc2NC(=O)Cc2ccccc2)CC1 | 16.1%
CCOC(=O)c1c(C)[nH]c(C)c1C(=O)CSc1nc(N)cc(N)n1 | -5.9%
CCCCC(=O)Nc1c2c(nn1-c1ccc([N+](=O)[O-])cc1)CS(=O)(=O)C2 | 5.8%
NC1=NOC(=O)C1C1CCCCC1 (stereo unspecified) | 25.2%
O=C(Nn1c(-c2ccc(Cl)cc2)nc2ccccc2c1=O)c1cccnc1Cl | 0.4%
O=C(O)CSCC(=O)Nc1ccc(C(F)(F)F)cc1 | -2.9%
CCOC(=O)C(=Cc1ccccc1)C(=O)c1ccccc1 | 66.7% (active)
CN1OC[C@@H]2CN(C(=O)c3ccc(-c4ccccc4)cc3)[C@H](c3ccc(-c4cccc(F)c4)cc3)C[C@@H]21 | -13%
CC(=O)N1CCN(CC(=O)Nc2ccc(SC(F)F)cc2)CC1 | 5.2%
Fc1ccc(Nc2nnns2)cc1 | -11.2%
Cc1cccc(-n2nc3c(c2NC(=O)c2cc4ccccc4o2)CS(=O)(=O)C3)c1 | 4.3%
COCCCN(C(=O)Cn1ncc2c(=O)oc3ccc(C)cc3c21)C(C)c1ccncc1 (stereo unspecified) | 1.3%
Cc1c(C)c2ccc(OCC(=O)N3CCN(c4cccc(Cl)c4)CC3)cc2oc1=O | 63.5% (active)
CCN(Cc1ccccc1)C(=O)CSc1nc(C)cc2c1C(=O)OC2 | 5%
NS(=O)(=O)c1ccc(N=Cc2ccc(Br)s2)cc1 | 2.4%
CCOC(=O)N1CCN(S(=O)(=O)c2ccc3c(c2)C(C)C(=O)N3)CC1 (stereo unspecified) | -4%
Cc1oc2c(c1C(=O)N1CCOCC1)C(=O)c1ccccc1C2=O | 72.2% (active)
CCOC(=O)c1c(C)[nH]c2c1-c1ccccc1C(=O)C2=O | 86.7% (active)
CC(=O)c1cccc(-c2cnc3c(NC=O)cc(-c4cccc(C(=O)N(C)C)c4)cn23)c1 | 0.7%
CN(CC(=O)NCCc1ccccn1)S(=O)(=O)c1ccc(Cl)cc1 | -8%
O=C(c1ccc(Cl)c(S(=O)(=O)N2CCCCCC2)c1)N1CCN(c2ccc(O)cc2)CC1 | 2.4%
O=C(NCc1ccncc1)c1ccc(NS(=O)(=O)c2cccc([N+](=O)[O-])c2)cc1 | 8.5%
COc1ccc(CNC(=O)/C(C#N)=C/c2cccc(OC)c2OC)cc1 | 59.3% (active)
Oc1c(Cl)cc(Cl)c(Cl)c1Cc1c(O)c(Cl)cc(Cl)c1Cl | 65.4% (active)
O=C(CCN1C(=O)[C@@H]2Cc3ccccc3CN2C1=O)NCCc1ccccc1 | 16%
